Data: PubChem BioAssay AID588458 (Sanford-Burnham Center for Chemical Genomics, 2011)
Several values for one entry are separate records, joined by “and”; a condition that tells them apart may be missing. Identical values can stand only once. The campaign covered roughly 360,000 compounds. About 3,000 (0.83%) were called active. Cut-off read from the data, not from the text of the source: active = inhibition above about 50%; inactive = the rest. Many of the other results were omitted from the sample, so actives are more common in it than they were. Some structures have more than one record in an assay (separate samples or runs), and their calls can disagree.

biological target: DNA (cytosine-5)-methyltransferase 1 (Homo sapiens) (UniProt P26358); experiment: inhibition of DNA methyltransferase DNMT1 – biochemical, molecular beacon, fluorescence, HinP1I cleavage, uHTS, primary screen (AID 588458); details: at 10 µM, stronger effect = higher value
Sequence (P26358 504-1616 limits assumed): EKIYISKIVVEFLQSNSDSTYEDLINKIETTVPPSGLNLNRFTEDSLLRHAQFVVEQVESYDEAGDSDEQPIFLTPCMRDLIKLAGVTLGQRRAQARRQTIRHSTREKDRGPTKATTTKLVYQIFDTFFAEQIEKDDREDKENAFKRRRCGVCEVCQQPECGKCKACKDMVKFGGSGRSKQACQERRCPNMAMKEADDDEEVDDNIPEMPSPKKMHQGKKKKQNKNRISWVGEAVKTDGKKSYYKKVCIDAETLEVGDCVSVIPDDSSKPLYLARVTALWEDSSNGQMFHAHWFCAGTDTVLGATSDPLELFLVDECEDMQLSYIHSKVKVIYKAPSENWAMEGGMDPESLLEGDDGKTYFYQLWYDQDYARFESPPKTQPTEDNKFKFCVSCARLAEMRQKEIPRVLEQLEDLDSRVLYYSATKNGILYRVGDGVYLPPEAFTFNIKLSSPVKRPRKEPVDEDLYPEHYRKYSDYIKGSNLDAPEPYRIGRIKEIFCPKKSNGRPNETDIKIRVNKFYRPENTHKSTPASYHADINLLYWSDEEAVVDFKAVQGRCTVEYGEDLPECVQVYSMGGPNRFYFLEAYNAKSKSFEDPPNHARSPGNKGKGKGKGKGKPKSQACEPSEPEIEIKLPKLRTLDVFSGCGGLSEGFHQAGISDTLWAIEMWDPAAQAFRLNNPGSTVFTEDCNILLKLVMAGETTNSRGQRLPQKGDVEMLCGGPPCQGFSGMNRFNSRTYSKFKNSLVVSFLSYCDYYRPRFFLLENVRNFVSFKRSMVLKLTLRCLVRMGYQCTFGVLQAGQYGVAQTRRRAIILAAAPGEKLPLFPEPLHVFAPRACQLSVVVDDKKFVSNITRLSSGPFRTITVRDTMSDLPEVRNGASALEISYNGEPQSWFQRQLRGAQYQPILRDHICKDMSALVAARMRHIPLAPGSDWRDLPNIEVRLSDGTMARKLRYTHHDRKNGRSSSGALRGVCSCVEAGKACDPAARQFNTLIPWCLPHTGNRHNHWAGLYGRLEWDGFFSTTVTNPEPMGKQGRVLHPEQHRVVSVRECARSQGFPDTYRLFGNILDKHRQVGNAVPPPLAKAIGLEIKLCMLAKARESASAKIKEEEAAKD

Structure (SMILES)	inhibition (reported as % activation of signal)
O=C(Nc1nnc(C2COc3ccccc3O2)o1)c1ccc(F)cc1 (stereo not drawn)	2.41% (inactive)
CC(C)(C)C1C/C(=C/c2ccco2)C(=O)/C(=C/c2ccco2)C1 (stereo not drawn)	95.9% (active)
COc1ccc(C)cc1NC(=O)CCCN1C(=O)NC(C)(C)C1=O	2.66% (inactive)
Nc1c(C(=O)O)cnn1-c1ccccc1	-0.06% (inactive)
CC1(Oc2ccc(Cl)cc2)CCN(Cc2csc3ccccc23)C1 (stereo not drawn)	1.6% (inactive)
O=C(CN1C(=O)c2cccnc2Oc2ccc(Cl)cc21)NCCc1ccccc1	-0.09% (inactive)
COCCNC(=O)C1(C)CCCN(Cc2cccc(F)c2)C1 (stereo not drawn)	-1.11% (inactive)
CCC(=O)N1CCCC1(C)C(=O)Nc1ccc2c(c1)CCN2C(C)=O (stereo not drawn)	-1.12% (inactive)
N#CC(C#N)=CN=c1ccn(Cc2ccc(Cl)cc2Cl)cc1	-4.93% (inactive)
COc1ccc(NC(=O)COc2ccc(C(=O)OCC(=O)N(C)C3CCS(=O)(=O)C3)cc2OC)cc1 (stereo not drawn)	8.48% (inactive)
O=C(c1ccccc1Cl)N(Cc1ccccc1F)N1C(=O)CCCC1=O	1.73% (inactive)
C/C(=N\NC(=O)CCn1nc(C)cc1C)C(C)(C)C	-0.8% (inactive)
CC1CCN(C(=O)COC(=O)CCC(=O)c2cccs2)CC1	0.68% (inactive)
Cc1nnc(N/N=C/c2cccs2)[nH]c1=O	56% (active)
O=C(CN1CCN(S(=O)(=O)c2cccc(Cl)c2)CC1)N1CCCCC1	-1.19% (inactive)
COc1ccc(Cn2cccc(NC(=O)Nc3ccc(C#N)cc3)c2=O)cc1	3.12% (inactive)
O=C1NCC(Nc2ccccc2)C(=O)N1 (stereo not drawn)	0.4% (inactive)
CNc1cc(-c2c(OC)cccc2OC)ncn1	5.78% (inactive)
COC(=O)C1=C(C)NC(=S)NC1c1ccc(OCC(=O)N2CC(C)OC(C)C2)c(OC)c1 (stereo not drawn)	-3.49% (inactive)
O=S(=O)(c1cccc(-c2nnc(SC(F)F)n2-c2ccccc2)c1)N1CCCCC1	-1.8% (inactive)
CCCCNc1c(-c2cccc(Sc3ccc(OC)cc3)c2)nc2ccccn12	-24.9% (inactive)
Cc1nnc(SCC2=C(C(=O)O)N3C(=O)C(NC(=O)Cn4nc(C)c(Cl)c4C)C3SC2)s1 (stereo not drawn)	2.36% (inactive)

Structure (SMILES)	inhibition (reported as % activation of signal)
COC(=O)c1ccccc1NC(=O)C1(S(=O)(=O)c2ccc(Cl)cc2)CC1	-0.08% (inactive)
CSc1ccc(CNC(=O)C2(C)CCCN2C)cc1 (stereo not drawn)	9.6% (inactive)
Cc1cc(C)nc(NS(=O)(=O)c2ccc(N/C=C\C(=O)c3cccs3)cc2)n1	-0.17% (inactive)
O=C(N/N=C/c1cccc(OC(=O)c2ccc([N+](=O)[O-])cc2)c1)c1cccnc1	2.43% (inactive)
Oc1ccc2ccc3cccc[n+]3c2c1	59% (active)
CCOC1=C2[C@H]([C@H]3C(=O)N(c4ccccc4)C(=O)[C@H]3C1)[C@@H](c1ccccc1)N(S(=O)(=O)c1ccc(C)cc1)[C@H]2c1ccccc1	0.54% (inactive)
CCN(Cc1ccncc1)C(=O)CCc1ccccc1	-1.63% (inactive)
Cc1cc2nc(-c3ccc(Cl)cc3)c(Cc3cccc(F)c3)n2c(C)c1Br	37.2% (inactive)
COc1ccc(Cl)cc1S(=O)(=O)Nc1cccc(C(=O)O)c1	-3.3% (inactive)
Clc1cc(NC2CCCCC2)ncn1	1.17% (inactive)
COc1ccc(OCC(=O)NNC(=O)c2ccc(-c3ccccc3)cc2)cc1	59.6% (active)
Cc1c(C(=O)NCc2ccc(C#N)cc2)sc(=O)n1Cc1ccc(C(=O)N(C)C)cc1	4.99% (inactive)
CCNC(=O)C1CCCN(C(=O)c2ccc(OC)cc2OC)CC1 (stereo not drawn)	-0.58% (inactive)
O=C(COC(=O)/C=C/c1cn(-c2ccccc2)nc1-c1cccnc1)Nc1ccc(Cl)cc1Cl	56% (active)
CC(C)n1ncc2c(C(=O)N3CCN(Cc4cccs4)CC3)cc(C3CC3)nc21	2.36% (inactive)
Cc1onc(-c2ccccc2)c1C(=O)Nc1ccccc1C#N	86.5% (active) and -2.35% (inactive)
Cc1nnc(N/N=C/c2ccccn2)[nH]c1=O	5.44% (inactive)
Cc1cc(C(=O)N2CCCC2(C)C(=O)O)c(C)o1 (stereo not drawn)	8.96% (inactive)
CC(C)(C)NC(=O)CSC(=Nc1ccccc1F)NC#N	52.8% (active)
O=C(COC(=O)c1cccc(Br)c1)Nc1cccc2c1C(=O)c1ccccc1C2=O	51% (active)
COc1ccc(/C=C/C(=O)OCC(=O)N2CCN(S(=O)(=O)c3ccc(C)cc3C)CC2)cc1OC	-0.56% (inactive)
CCCS(=O)(=O)NC(=O)C1(C)CCN(C(=O)c2sccc2C)C1 (stereo not drawn)	-0.36% (inactive)

Structure (SMILES)	inhibition (reported as % activation of signal)
C=Cc1ccc(C(=O)N2CCCC(CCC(=O)N3CCN(c4ccccn4)CC3)C2)cc1 (stereo not drawn)	80.1% (active)
CN(CCOc1ccccc1)C(=O)c1cc(-c2ccco2)nc2ccccc12	72.3% (active)
O=C(Cn1nnc(-c2ccccc2)n1)N/N=C/c1ccc(-c2ccc(Cl)cc2)o1	59.9% (active)
COc1ccc(NC(=O)CN(C)C(=O)/C=C/c2cn(Cc3ccccc3)nc2-c2cccnc2)cc1	2.58% (inactive)
Cc1[nH]c2ccccc2c1C(=O)COC(=O)c1c(-c2ccccc2)noc1C	-10.3% (inactive)
C=CCCC(=O)Nc1nc(C)c(-c2csc(Nc3ccc(Cl)cc3)n2)s1	-14.7% (inactive)
CCN(CC)S(=O)(=O)c1ccc(N2CC(C(=O)NCc3cccnc3)CC2=O)cc1 (stereo not drawn)	2.78% (inactive)
Nc1ccc2nc3c(=O)[nH]c(=S)[nH]c3nc2c1	129% (active)
Cc1ccc(O)c(/C=N/NC(=O)COc2ccc3c(C)cc(=O)oc3c2)c1	59.9% (active)
O=C(Nc1cccc(F)c1)c1coc(=O)c(Br)c1	-1.29% (inactive)
CCCN1Cc2cccc(C(=O)NCc3ccccc3)c2C1=O	0.1% (inactive)
COc1ccc(S(=O)(=O)N2CCCCC2c2cc(C(=O)NCc3ccc(F)cc3)no2)cc1 (stereo not drawn)	6.18% (inactive)
CC1CCCCN1C(=O)CCS(=O)(=O)Cc1ccccc1 (stereo not drawn)	-2.02% (inactive)
N#Cc1c(N2CCCCC2)nc(N)c2c(N)nc(SCC(=O)O)cc12	52.1% (active)
COc1ccc(NC(=O)CCn2ccnc2)c(OC)c1	78.8% (active)
CC1CCCN(Cc2nc3c(c(=O)n(C)c(=O)n3C)n2CC(=O)c2ccccc2)C1 (stereo not drawn)	-2.35% (inactive)
CCCCn1nnnc1C(c1cccc(OC)c1OC)N1CCN(C/C=C/c2ccccc2)CC1 (stereo not drawn)	-2.12% (inactive)
COc1ccccc1C(CNC(=O)c1cccc(NS(=O)(=O)c2ccc(Br)cc2)c1)N(C)C (stereo not drawn)	2.12% (inactive)
C=C1c2c(Cl)ccc(O)c2C(O)=C2C(=O)[C@]3(O)C(O)=C(C(N)=O)C(=O)[C@@H](N(C)C)[C@@H]3[C@@H](O)C12 (stereo partly drawn)	94.6% (active)
COC(=O)c1ccc(C(NC(=O)OCc2ccccc2)/C(F)=C/[C@@H](C)C(=O)O)cc1 (stereo partly drawn)	2.04% (inactive)
Cc1ccc(NC(=O)c2cc(-c3ccc(C)o3)nc3ccccc23)nc1	76.5% (active)
COc1ccccc1CNS(=O)(=O)c1c(C)[nH]c(C)c1C(=O)N1CCCCC1	2.18% (inactive)

Structure (SMILES)	inhibition (reported as % activation of signal)
COc1ccc(CC(=O)Nc2ccc(-c3nnc(-c4ccc(C)cc4)o3)cc2)cc1	58.3% (active)
O=C(COC(=O)c1ccc(S(=O)(=O)N2CCc3ccccc3C2)cc1)NC(=O)NCc1ccco1	4.21% (inactive)
CC1(C)C2CC=C(/C=N/NC(=O)c3ccc(Cl)cc3)C1C2 (stereo not drawn)	2.7% (inactive)
O=C(COC(=O)CNS(=O)(=O)c1ccc(F)c(F)c1F)NC1CCCC1	1.29% (inactive)
Cc1ccc(C)n1-c1ccncc1	-0.41% (inactive)
CC1(C(=O)NCc2ccc3c(c2)OCO3)CCN1CCc1ccccc1 (stereo not drawn)	0.65% (inactive)
NC(=O)COc1ccc(NC(=O)c2ccccc2-c2ccccc2)cc1	1.27% (inactive)
CC1CCN(CCCNC(=O)CN2C(=O)CSc3ccc(S(=O)(=O)N4CCCCC4)cc32)CC1	0.73% (inactive)
COc1ccc(Cl)cc1NC(=O)CN(C)C(=O)c1cn(-c2ccccc2)nc1-c1cccs1	-24.5% (inactive)
Oc1c(C(c2cccs2)N2CCN(c3ccc(F)cc3)CC2)sc2ncnn12 (stereo not drawn)	5.11% (inactive)
CCCNC(=O)c1cc(C2CCCN(C(=O)c3ccc4c(c3)CCO4)C2)on1 (stereo not drawn)	-0.91% (inactive)
CN(C)S(=O)(=O)N1CCN(c2ccc([N+](=O)[O-])cc2)CC1	-0.57% (inactive)
C/C=C\C=C\C(=O)N1CC2(CC(c3cccc(NC(=O)/C(C)=C\C)c3)=NO2)C[C@H]1C(N)=O (stereo partly drawn)	-7.28% (inactive)
c1ccc2cc3[nH]c(CN4CCCCC4)nc3cc2c1	83.2% (active)
CCCCC(=O)N(c1ccc(OC)cc1)C1C=CS(=O)(=O)C1 (stereo not drawn)	-1.75% (inactive)
O=C(CSc1nc2ccccc2c(=O)[nH]1)Nc1nc(-c2ccc(Br)cc2)cs1	93.2% (active)
CC(C)C[C@H](NC(=O)C1CC(=O)N(c2ccc3c(c2)OCCO3)C1)C(=O)NC1CCCC1 (stereo partly drawn)	-0.87% (inactive)
O=C(OCCO)c1cc(Cl)c(C(=O)OCCO)cc1Cl	-0.85% (inactive)
CCN(C(=O)CSc1nnc2ccccn12)C1CCS(=O)(=O)C1 (stereo not drawn)	3.22% (inactive)
COc1ccc(-c2[nH][nH]c(=O)c2NC(=O)c2ccc([N+](=O)[O-])cc2)cc1	-19.5% (inactive)
COc1ccc(S(=O)(=O)N2CCC(C(=O)NCCC(=O)Nc3ccccc3OC)CC2)cc1	3.13% (inactive)
CN(C(=O)COC(=O)Cc1ccccc1[N+](=O)[O-])C1CCS(=O)(=O)C1 (stereo not drawn)	2.42% (inactive)
